Out of some 5,500 compounds screened, about 2,000 (36%) were called active. Another 18% or so got no clear call; they are omitted. Some of the results follow. Values without a mark were called inactive. Cut-off read from the data, not from the text of the source: active = normalized growth mostly below about 0.91 (no sharp cut-off); inconclusive = no clear call, values can overlap the other calls; inactive = mostly above about 0.92.
Test: chemical genetic growth profiling, strain panel (AID 1159580);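 note: tested at 20 µM; growth read once vehicle control cultures reached saturation at 30 °C; 1 = growth at the plate median or of vehicle wells; lower values mean less growth of the strain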
Details: S. cerevisiae deletion strains, growth OD
[1] = locus YAR019C, strain CDC15, stronger effect = lower value
[2] = locus YBL105C, strain PKC1, stronger effect = lower value
[3] = locus YBR135W, strain CKS1, stronger effect = lower value
[4] = locus YBR136W, strain MEC1, stronger effect = lower value
[5] = locus YBR160W, strain CDC28, stronger effect = lower value
[6] = locus YDL017W, strain CDC7, stronger effect = lower value
[7] = locus YDL028C, strain MPS1, stronger effect = lower value
[8] = locus YDL101C, strain DUN1, stronger effect = lower value
[9] = locus YDL108W, strain KIN28, stronger effect = lower value
[10] = locus YDL132W, strain cdc53, stronger effect = lower value
[11] = locus YDL214C, strain PRR2, stronger effect = lower value
[12] = locus YDR052C, strain DBF4, stronger effect = lower value
[13] = locus YDR054C, strain cdc34, stronger effect = lower value
[14] = locus YDR226W, strain ADK1, stronger effect = lower value
[15] = locus YDR477W, strain SNF1, stronger effect = lower value
[16] = locus YER123W, strain YCK3, stronger effect = lower value
[17] = locus YER133W, strain GLC7, stronger effect = lower value
[18] = locus YFL009W, strain cdc4, stronger effect = lower value
[19] = locus YFL029C, strain CAK1, stronger effect = lower value
[20] = locus YFR003C, strain YPI1, stronger effect = lower value
[21] = locus YFR019W, strain FAB1, stronger effect = lower value
[22] = locus YFR028C, strain CDC14, stronger effect = lower value
[23] = locus YGR040W, strain KSS1, stronger effect = lower value
[24] = locus YGR052W, strain FMP48, stronger effect = lower value
[25] = locus YGR092W, strain DBF2, stronger effect = lower value
[26] = locus YHR030C, strain SLT2, stronger effect = lower value
[27] = locus YHR079C, strain IRE1, stronger effect = lower value
[28] = locus YHR082C, strain KSP1, stronger effect = lower value
[29] = locus YHR205W, strain SCH9, stronger effect = lower value
[30] = locus YIL147C, strain SLN1, stronger effect = lower value
[31] = locus YJL095W, strain BCK1, stronger effect = lower value
[32] = locus YJL128C, strain PBS2, stronger effect = lower value
[33] = locus YJL157C, strain FAR1, stronger effect = lower value
[34] = locus YJR016C, strain ILV3, stronger effect = lower value
[35] = locus YJR066W, strain TOR1 (second series), stronger effect = lower value
[36] = locus YJR066W, strain TOR1, stronger effect = lower value
[37] = locus YKL048C, strain ELM1, stronger effect = lower value
[38] = locus YKL067W, strain YNK1, stronger effect = lower value
[39] = locus YKL101W, strain HSL1, stronger effect = lower value
[40] = locus YKL193C, strain SDS22, stronger effect = lower value
[41] = locus YKL203C, strain TOR2, stronger effect = lower value
[42] = locus YLR113W, strain HOG1, stronger effect = lower value
[43] = locus YLR133W, strain CKI1, stronger effect = lower value
[44] = locus YLR403W, strain SFP1, stronger effect = lower value
[45] = locus YML070W, strain DAK1, stronger effect = lower value
[46] = locus YMR001C, strain CDC5, stronger effect = lower value
[47] = locus YMR205C, strain PFK2 (second series), stronger effect = lower value
[48] = locus YMR277W, strain FCP1, stronger effect = lower value
[49] = locus YNL006W, strain LST8, stronger effect = lower value
[50] = locus YNL020C, strain ARK1, stronger effect = lower value
[51] = locus YNL161W, strain CBK1, stronger effect = lower value
[52] = locus YNL183C, strain NPR1, stronger effect = lower value
[53] = locus YNL207W, strain RIO2, stronger effect = lower value
[54] = locus YNL222W, strain SSU72, stronger effect = lower value
[55] = locus YNL307C, strain MCK1 (second series), stronger effect = lower value
[56] = locus YOL078W, strain AVO1, stronger effect = lower value
[57] = locus YOL136C, strain PFK27, stronger effect = lower value
[58] = locus YOR061W, strain CKA2, stronger effect = lower value
[59] = locus YOR119C, strain RIO1, stronger effect = lower value
[60] = locus YOR231W, strain MKK1, stronger effect = lower value
[61] = locus YOR329C, strain SCD5, stronger effect = lower value
[62] = locus YPL031C, strain PHO85, stronger effect = lower value
[63] = locus YPL153C, strain RAD53, stronger effect = lower value
[64] = locus YPL204W, strain HRR25, stronger effect = lower value
[65] = locus YPL209C, strain IPL1, stronger effect = lower value
[66] = locus YPL256C, strain CLN2, stronger effect = lower value
[67] = locus YPR025C, strain CCL1, stronger effect = lower value
[68] = locus YPR106W, strain ISR1, stronger effect = lower value
[69] = locus YPR111W, strain DBF20, stronger effect = lower value
[70] = strain NNK1, stronger effect = lower value
[71] = strain TSCII, stronger effect = lower value

## N#CCC(=O)NNC(=S)Nc1ccc(Cl)c(Cl)c1
[1]
  normalized growth: 0.991
[2]
  normalized growth: 0.985
[3]
  normalized growth: 0.981
[4]
  normalized growth: 0.983
[5]
  normalized growth: 0.991
[6]
  normalized growth: 0.987
[7]
  normalized growth: 0.986
[8]
  normalized growth: 0.981
[9]
  normalized growth: 0.98
[10]
  normalized growth: 0.974
[11]
  normalized growth: 0.938
[12]
  normalized growth: 0.988
[13]
  normalized growth: 0.98
[14]
  normalized growth: 0.982
[15]
  normalized growth: 0.929
[16]
  normalized growth: 0.895
[17]
  normalized growth: 0.92
[18]
  normalized growth: 0.98
[19]
  normalized growth: 0.989
[20]
  normalized growth: 0.979
[21]
  normalized growth: 0.969
[22]
  normalized growth: 0.979
[23]
  normalized growth: 0.93
[24]
  normalized growth: 0.955
[25]
  normalized growth: 0.965
[26]
  normalized growth: 0.931
[27]
  normalized growth: 0.965
[28]
  normalized growth: 1.04
[29]
  normalized growth: 0.96
[30]
  normalized growth: 0.986
[31]
  normalized growth: 0.932
[32]
  normalized growth: 0.943
[33]
  normalized growth: 0.931
[34]
  normalized growth: 0.978
[35]
  normalized growth: 0.913
[36]
  normalized growth: 1.07
[37]
  normalized growth: 0.97
[38]
  normalized growth: 0.936
[39]
  normalized growth: 0.942
[40]
  normalized growth: 0.975
[41]
  normalized growth: 1.01
[42]
  normalized growth: 0.881
[43]
  normalized growth: 0.96
[44]
  normalized growth: 0.963
[45]
  normalized growth: 0.93
[46]
  normalized growth: 0.979
[47]
  normalized growth: 0.942
[48]
  normalized growth: 0.982
[49]
  normalized growth: 0.984
[50]
  normalized growth: 0.964
[51]
  normalized growth: 0.981
[52]
  normalized growth: 1.04
[53]
  normalized growth: 0.978
[54]
  normalized growth: 0.984
[55]
  normalized growth: 0.962
[56]
  normalized growth: 0.975
[57]
  normalized growth: 0.95
[58]
  normalized growth: 0.95
[59]
  normalized growth: 0.988
[60]
  normalized growth: 0.975
[61]
  normalized growth: 0.985
[62]
  normalized growth: 0.916
[63]
  normalized growth: 0.916
[64]
  normalized growth: 0.917
[65]
  normalized growth: 0.987
[66]
  normalized growth: 0.956
[67]
  normalized growth: 0.988
[68]
  normalized growth: 0.975
[69]
  normalized growth: 0.976
[70]
  normalized growth: 0.988
[71]
  normalized growth: 0.983

## Cc1cc(Cl)ccc1NC(=S)NNC(=S)Nc1ccc(F)cc1
[1]
  normalized growth: 0.968
[2]
  normalized growth: 0.974
[3]
  normalized growth: 0.972
[4]
  normalized growth: 0.97
[5]
  normalized growth: 0.966
[6]
  normalized growth: 0.975
[7]
  normalized growth: 0.969
[8]
  normalized growth: 0.973
[9]
  normalized growth: 0.97
[10]
  normalized growth: 0.966
[11]
  normalized growth: 0.943
[12]
  normalized growth: 0.968
[13]
  normalized growth: 0.943
[14]
  normalized growth: 0.971
[15]
  normalized growth: 0.898
[16]
  normalized growth: 0.878
[17]
  normalized growth: 0.925
[18]
  normalized growth: 0.964
[19]
  normalized growth: 0.965
[20]
  normalized growth: 0.957
[21]
  normalized growth: 0.964
[22]
  normalized growth: 0.956
[23]
  normalized growth: 0.912
[24]
  normalized growth: 1.04
[25]
  normalized growth: 0.863
[26]
  normalized growth: 0.763 (active)
[27]
  normalized growth: 0.902
[28]
  normalized growth: 0.986
[29]
  normalized growth: 0.914
[30]
  normalized growth: 0.964
[31]
  normalized growth: 0.869
[32]
  normalized growth: 0.93
[33]
  normalized growth: 0.919
[34]
  normalized growth: 0.96
[35]
  normalized growth: 0.911
[36]
  normalized growth: 0.917
[37]
  normalized growth: 0.97
[38]
  normalized growth: 0.916
[39]
  normalized growth: 0.935
[40]
  normalized growth: 0.964
[41]
  normalized growth: 0.954
[42]
  normalized growth: 0.929
[43]
  normalized growth: 0.926
[44]
  normalized growth: 0.896
[45]
  normalized growth: 0.928
[46]
  normalized growth: 0.965
[47]
  normalized growth: 0.939
[48]
  normalized growth: 0.95
[49]
  normalized growth: 0.964
[50]
  normalized growth: 0.921
[51]
  normalized growth: 0.973
[52]
  normalized growth: 0.923
[53]
  normalized growth: 0.961
[54]
  normalized growth: 0.972
[55]
  normalized growth: 0.9
[56]
  normalized growth: 0.957
[57]
  normalized growth: 0.916
[58]
  normalized growth: 0.937
[59]
  normalized growth: 0.977
[60]
  normalized growth: 0.924
[61]
  normalized growth: 0.972
[62]
  normalized growth: 0.899
[63]
  normalized growth: 0.884
[64]
  normalized growth: 0.861
[65]
  normalized growth: 0.969
[66]
  normalized growth: 0.904
[67]
  normalized growth: 0.973
[68]
  normalized growth: 0.971
[69]
  normalized growth: 0.969
[70]
  normalized growth: 0.96
[71]
  normalized growth: 0.966

Source: PubChem BioAssay AID1159580 (chemical genetic matrix, 2015)
